Shown are actives, neighbours in structure and some others; about 7.9% of the full set was active somewhere.
HT1080NT lethal – kills 2HG-producing HT-1080-NT fibrosarcoma cells | HT-1080-NT fibrosarcoma viability, CellTiter-Glo ATP luminescence, 48 h | Potency, µM (top dose mostly 46.1 µM), inactives show top-dose activity, negative = less viability, actives largely listed as cytotoxic | hit rate 1.6% among 360,000 | AID 686970;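 note: NT is the 2HG producing partner of a matched IDH1 knockdown line; 0% = DMSO-treated cells and -100% = media-only wells without cells; nearly all actives have a fitted effect of over 55% in size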
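A 48-hour cytotoxicity screen used HT-1080-NT cells plated 2 hours before compound delivery. ATP-based CellTiter-Glo luminescence measured viability, normalized to DMSO and no-cell controls.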
KB-3-1 tox – KB-3-1 parental cell cytotoxicity | hit rate 1.4% among 400,000 | Potency, µM (series often up to 46.1 µM), usual class: cytotoxic | KB-3-1 viability, CellTiter-Glo ATP luminescence, 72 h; note: % is set by controls: 0 for no effect and ±100 for the full control effect; nearly all actives have a fitted effect of over 60% in size
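Multi-concentration cytotoxicity screen in KB-3-1 cells grown in DMEM lacking phenol red with 10% FBS. After 72 h at 37 °C with compound, ATP-dependent luminescence was recorded.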
HT1080 IDH1KD tx – HT-1080 IDH1 knockdown cell toxicity (counter line). HT-1080 IDH1 knockdown viability, ATP luminescence, 48 h. Potency, µM (series often up to 46.1 µM), for the others: at the top dose activity, negative = toxicity, usual class: cytotoxic. hit rate 2% among 360,000;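 note: 0% = DMSO wells and -100% = cell-free medium wells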
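After a 2 h attachment period, IDH1KD HT-1080 cells took pin-transferred compound for 48 h at 37 °C; ATP-based luminescence after 10 min room-temperature reagent incubation reported viability.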
KB-V1 cytotox – KB-V1 MDR subline cytotoxicity. hit rate 3.4% among 400,000. AID 1347076. KB-V1 MDR cells viability, CellTiter-Glo, 72 h. Potency, µM (doses to about 46.1 µM), hits mostly cytotoxic; note: % is set by controls: 0 for no effect and ±100 for the full control effect; nearly all actives have a fitted effect of over 60% in size
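Following 72 h at 37 degrees C with compound, KB-V1 cell viability was read by CellTiter-Glo luminescence, medium being phenol-red-free DMEM plus 10% FBS; concentration-response parameters came from normalized, curve-fitted qHTS data.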
MCF10A rerep – DNA re-replication induction in MCF 10a cells | MCF 10A DNA re-replication, Hoechst nuclear intensity, 48 h | Potency, µM (highest dose often 46.1 µM), for the others: at the top dose activity, positive = re-replication, most hits filed as activators | hit rate 2.9% among 350,000 | AID 624296; note: % of control where 0% means no effect; nearly all actives have a fitted effect of over 50% in size
SW480 rereplic – induces DNA re-replication in SW480 colon adenocarcinoma cells; Potency, µM (series often up to 46.1 µM), for the others: at the highest dose re-replication activation, actives largely listed as activators; hit rate 1.8% among 340,000; SW480 DNA re-replication, Hoechst DNA content imaging, 48 h; note: % of control where 0% means no effect; nearly all actives have a fitted effect of over 55% in size
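Image-based DNA-content assay: after two days of treatment, nuclei were labelled with the DNA dye Hoechst and imaged, and hits were compounds raising the count of nuclei showing high fluorescence intensity.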
Starred values were filed as active, the others as inactive; i = inactive; ? = inconclusive; . = no result given; [ ] = dose if it differs, or a comment. Calls come from the whole dose curve; as a rule, active = well fitted curve in the direction sought with a large enough effect; inconclusive = small, poorly fitted or top-dose-only effect, or another doubt; inactive = no such curve, though single readings can be large; an effect the other way counts as inactive or inconclusive. Potency is the fitted concentration of half-maximal effect.

SMILES	HT1080NT lethal	KB-3-1 tox	HT1080 IDH1KD tx	KB-V1 cytotox	MCF10A rerep	SW480 rereplic
COc1cccc(CN2CC(C(=O)NCCN3CCOC3=O)CCC2=O)c1 (configuration not stated)	4%	i	0%	i	2%	-11%
CCn1c2ccccc2c2cc(NC(=O)c3ccc(Br)o3)ccc21	-12%	i	-9%	i	?	0%
Cc1cccc(C)c1NC(=O)COC(=O)c1ccc2[nH]c3c(c2c1)CCCC3	?	i	-24%	i	18µM*	?
Cc1ccc(Cl)cc1N1CCN(CCCNC(=O)c2ccc3nc(N4CCCCC4)sc3c2)CC1	.	?	.	16µM*	.	.
CN(C)CCNc1ncnc2c1cnn2-c1ccc(Cl)cc1	21µM*	?	?	?	-4%	?
Cc1occc1C(=O)N/N=C/c1ccc2c(c1)OCO2	9.2µM*	15µM*	8.2µM*	7.3µM*	3%	2%
O=C(CCN1C(=O)/C(=C/c2ccccc2Cl)SC1=S)NC1C=CS(=O)(=O)C1 (configuration not stated)	-4%	i	-1%	i	15µM*	?
Cc1nc2ccc(C(=O)N3c4ccccc4CC3C)cc2s1 (configuration not stated)	?	?	18µM*	?	?	?
CCOC(=O)C(=O)c1csc(NC(=O)CCSc2ccc(C)cc2)n1	7%	i	12%	i	0.58µM*	3%
O=C(CSc1nc2c([nH]c3ccccc32)c(=O)n1-c1ccc(Cl)cc1)NCc1ccccc1	.	i	.	i	.	.
COc1ccc2c(C)nc(Nc3nc(-c4ccccc4)cc(=O)[nH]3)nc2c1	?	4.6µM*	?	?	4.6µM*	3.7µM*
CC(C)OCCCNC(=O)c1cccc(NC(=O)c2ccccc2)c1	14%	i	15%	16µM*	2%	-1%
CCc1ccc(S(=O)(=O)N2c3ccc(C)cc3C3CN(C)CCC32)cc1 (configuration not stated)	-3%	i	-2%	21µM*	?	3%
OCC1(CCc2ccccc2)CCCN(CCCc2ccccc2)C1 (configuration not stated)	-10%	i	?	i	17%	-2%
OCCCNc1cc(-c2ccnc(Nc3cccc(Cl)c3)n2)ccn1	-45%	?	?	0.13µM*	?	?
CCOc1ccc(-c2c(C)nn3c(C)c(C(=O)Nc4cc(C)cc(C)c4)cnc23)cc1OCC	.	i	.	i	.	.
CCCN(CC(=O)Nc1ccccc1C)C(=O)c1nn(CC)c(=O)c2ccccc12	-2%	i	-3%	8.2µM*	-3%	-3%
CCc1ccc(N2C(=O)Cc3c2nc(N)c(C#N)c3N)cc1	7%	i	-27%	?	7%	4%
Cc1ccc(O)c(C(=O)CC(=O)c2ccc(C(C)(C)C)cc2)c1	-22%	?	-4%	i	?	-61%
Cc1sc2ncnc(N3CCN(C(=O)c4ccco4)CC3)c2c1C	-26%	?	-27%	18µM*	?	-1%
CCCCCc1ccc(S(=O)(=O)NCCc2ccncc2)cc1	-15%	?	?	3.3µM*	16%	-6%
O=C(Nc1ccc(F)c(Cl)c1)C1Cc2c(-c3ccco3)ccnc2O1 (configuration not stated)	-18%	?	-19%	21µM*	.	.
COc1ccc(Br)cc1/C=C/C(=O)Nc1ccc2ccccc2c1	11%	i	1%	i	?	-2%
CNc1cccc2c1C(=O)c1ccccc1C2=O	-1%	i	-1%	?	-1%	-1%
C[C@H](NC(=O)c1nc[nH]c1C(=O)N[C@H](C)c1ccccc1)C(=O)OC(C)(C)C	8%	i	0%	?	18%	-6%
SMILES	HT1080NT lethal	KB-3-1 tox	HT1080 IDH1KD tx	KB-V1 cytotox	MCF10A rerep	SW480 rereplic
COc1cccc(Cn2c(NCc3cccnc3)nc3c2c(=O)n(C)c(=O)n3C)c1	4.6µM*	3.7µM*	5.2µM*	i	2%	-2%
CCOc1cc(/C=C2\SC(=N)N(c3nccs3)C2=O)ccc1OCCN1CCOCC1	-27%	i	?	7.3µM*	8%	?
CCCCN(C(=O)/C=C/c1ccc(OC)cc1)C1CCS(=O)(=O)C1 (configuration not stated)	2%	i	11%	?	-2%	2%
O=C1/C(=C/c2ccccn2)COc2ccccc21	-21%	i	-14%	i	?	?
COc1cccc(CC(NC(C)=O)C(=O)NC2CCN(C(=O)c3ccncc3)CC2)c1OC (configuration not stated)	1%	i	9%	i	-4%	-1%
CCC1=NN(C(=O)C(=O)Nc2ccc(Br)cc2)C(O)(C(F)(F)F)C1 (configuration not stated)	21µM*	i	?	i	?	47%
COc1ccccc1NC(=O)CN1CCN(CC(=O)Nc2ccc(Cl)c(C(F)(F)F)c2)CC1	?	?	23µM*	?	?	1%
Nc1ncnc2c(C3OC(CO)C(O)C3O)scc12 (configuration not stated)	0.26µM*	0.1µM*	0.037µM*	?	?	?
CNC(=S)NCc1ccc2[nH]c3c(c2c1)CCCC3	-19%	i	4%	?	-4%	1%
COc1ccc(COc2cc(-c3cccc(OC)c3)nc3ccc(NC(=O)c4ccc(C)cc4)cc23)cc1	13µM*	9.2µM*	13µM*	i	5.8µM*	21µM*
COc1ccc(C2c3ccc4ccccc4c3Oc3ncn(CCO)c(=N)c32)cc1OC (configuration not stated)	-23%	i	-20%	?	-1%	?
CCC(Sc1nc2cc(OC)c(OC)cc2c(=O)n1Cc1ccc(OC)cc1)C(=O)NCCOC (configuration not stated)	6%	i	0%	i	25%	-12%[1.84 µM]
COc1cc(CN2CCc3nc(N4CCN(c5ncccn5)CC4)ncc3C2)cc(OC)c1OC	.	?	.	6.5µM*	.	.
CC(CC(=O)Nc1ccc2c(c1)c(=O)n(C)n2-c1ccccc1F)c1ccccc1 (configuration not stated)	7.3µM*	?	4.1µM*	?	.	.
CSS(=O)(=O)c1cccc2cccnc12	-12%	i	-4%	i	18µM*	?
O[C@H]1C[C@H](c2ccccc2)N(Cc2cccs2)C[C@@H]1n1cc(-c2ccc(F)cc2)nn1	23µM*	?	18µM*	?	.	.
Cc1ccc(C)c(N2CCN(CCCNC(=O)c3ccc4nc(N5CCC(C)CC5)sc4c3)CC2)c1	.	21µM*	.	?	.	.
COc1ccc(-c2cc(C#N)nc(Cl)n2)cc1	7.3µM*	i	9.2µM*	i	?	24%
